Compound activity as filed in PubChem.
MCF10A rereplic: induces DNA re-replication in MCF 10a normal breast cells. actives 2.9% (n = 350,000). Potency, µM (series often up to 46.1 µM), for inactives: top-dose activity, positive = re-replication, most hits filed as activators. MCF 10A DNA re-replication, Hoechst nuclear intensity, 48 h; note: potency is the fitted concentration of half-maximal effect; % of control where 0% means no effect; nearly all actives have a fitted effect of over 50% in size
SW480 rereplic: DNA re-replication induction in SW480 cells | SW480 DNA re-replication, Hoechst DNA content imaging, 48 h | Potency, µM (titrated, usually from 46.1 µM), for inactives: at the highest dose re-replication activation, hits mostly activators | actives 1.8% (n = 340,000) | AID 624297; note: potency is the fitted concentration of half-maximal effect; % of control where 0% means no effect; nearly all actives have a fitted effect of over 55% in size
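SW480 cells exposed to compounds for 48 hr at 37 C, 5% CO2, then Hoechst-stained 40 min. Nuclear DNA content imaged by fluorescence scanning (405 nm excitation, 500-530 nm emission); re-replication scored as increased high-intensity nuclei.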
S2 tox: cell viability loss in ATXN counter-screen; S2 cells (HEK-293 line with an ATXN2-luciferase reporter) viability, CellTiter-Fluor protease fluorescence, 24 h; Potency, µM (top dose mostly 56.7 µM), usual class: cytotoxic; actives 0.49% (n = 400,000); AID 651635; note: potency is the fitted concentration of half-maximal effect; nearly all actives have a fitted effect of over 40% in size
PINK1 expr mod: PINK1 expression modulation. PINK1 immunofluorescence, high-content cytometry, 24 h. Potency, µM (doses to about 76.6 µM), for inactives: top-dose activation (PINK1 increase), actives largely listed as activators. actives 0.2% (n = 410,000); active = well fitted activation curve with a large enough effect; inconclusive = small, poorly fitted or top-dose-only effect; cell line not stated here; note: potency is the fitted concentration of half-maximal effect; % of control where 0% means no effect; nearly all actives have a fitted effect of over 65% in size
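Readout is PINK1 immunofluorescence, quantified alongside mitochondrial, cell and nuclear markers by laser-scanning microplate cytometry. Cells from a stable line were exposed to compound titrations (5 concentrations) for 24 hours, with CCCP controls.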
ATXN2 expr inh: ATXN2 expression inhibition; HEK-293 ATXN2-luciferase reporter, luminescence, 24 h; Potency, µM (highest dose often 57 µM), for inactives: at the top dose activity change, negative = inhibition, hits mostly inhibitors; actives 0.72% (n = 360,000); AID 1745845; note: potency is the fitted concentration of half-maximal effect; % is set by controls: 0 for no effect and ±100 for the full control effect; nearly all actives have a fitted effect of over 55% in size
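ATXN2-luciferase reporter cells (luciferase flanked by upstream and downstream ATXN2 gene portions) were treated 24 h at 37 °C with compounds at up to 57 uM. SteadyGlo luminescence gave expression; GF-AFC fluorescence gave viability.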
IL1B secr inh: inflammasome signaling inhibition, IL-1 beta readout; actives 4.7% (n = 360,000); activity change, % at 57.5 µM; THP-1 LPS/ATP IL-1B secretion, AlphaLISA, 16 h; active compounds read low; in the data active = activity change below about -50%; inconclusive = mostly about -30% to -49%; note: % is set by controls: 0 for no effect and ±100 for the full control effect
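Secreted IL-1B measured by AlphaLISA bead assay after 16 h compound exposure of THP-1 cells; compounds (final up to 57.5 uM) added 1 h before LPS (250 ng/mL) and ATP (1.25 mM) stimulation; lower signal means less secretion.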
* = called active by the depositor; i = inactive; ? = inconclusive; / = not tested or not shown; ! = a repeat was not active; [ ] = dose if it differs, or a comment. The list is not random: actives were taken first. Their share in the collection is about 7.1%. Unless noted, calls come from the whole dose curve; as a rule, active = well fitted curve in the direction sought with a large enough effect; inconclusive = small, poorly fitted or top-dose-only effect, or another doubt; inactive = no such curve, though single readings can be large; an effect the other way counts as inactive or inconclusive.

SMILES	MCF10A rereplic	SW480 rereplic	S2 tox	PINK1 expr mod	ATXN2 expr inh	IL1B secr inh
CCOc1ccc(NC2=CC(=O)C(=O)c3ccccc32)cc1	?	13µM*	?	2%	-27%	-55*
CCN(CCCNC(=O)c1cc(Nc2ccccc2OC)nc2ccccc12)c1cccc(C)c1	/	/	/	4%	4%	/
COc1ccc(S(=O)(=O)N2CCOCC2)cc1NC(=O)COc1ccc(C)cc1	-3%	9%	i	0%	-12%	-51*
CCCCCCC(=O)N(O)C1CC(=O)N(c2ccc(Cl)cc2)C1=O (centres undefined)	?	18µM*	i	5%	-5%	-51*
Cc1ccc(Cl)cc1NC(=O)Cn1c(SCC(=O)NCc2ccccc2)nc2ccccc21	/	/	i	4%	-15%	/
CCOC(=O)c1nnc(-c2ccc(C)cc2)nc1Oc1ccccc1Cl	2.3µM*	?	i	-1%	7%	?
O=C1c2ccccc2[C@@H]2C[C@@H](O)[C@H](Nc3cccc4ccccc34)CCN12	?	18µM*	i	0%	-7%	-7
CC1CCN(C(=O)CCN2C(=O)/C(=C/c3cccs3)SC2=S)CC1	23µM*	5.8µM*	?	1%	?	-20
Cc1cc(NC2CCCCC2)nc(-c2ccccc2O)n1	18µM*	0%	i	0%	15%	2
CCCCCN(C(=O)CCC(=O)OCCOc1ccccc1)c1c(N)n(CCCC)c(=O)[nH]c1=O	-4%	3%	i	4%	-5%	-1
O=C(O)C1CC=CCC1C(=O)N1CCN(c2nc(-c3ccccc3)c3ccccc3n2)CC1 (centres undefined)	9.2µM*	?	i	3%	-5%	-63*
CCc1ccccc1NC(=O)Nc1cc(C(=O)NCc2cccc(F)c2)ccc1N1CCCC1	/	/	?	26%	-25%	/
CCC(=NCCc1c(C)[nH]c2ccc(OC(F)(F)F)cc12)C1=C(O)CC(c2ccccc2)CC1=O (centres undefined)	?	12µM*	?	1%	-28%	4
S=c1[nH]c(=S)c2[nH]cnc2[nH]1	/	/	/	1%	/	/
C/C=C(/C(=C/C)c1ccc(O)cc1)c1ccc(O)cc1	4.6µM*!	?	?	-1%	?	35
CN(C)CCC=C1c2ccccc2C(C)(C)c2ccccc21	30µM*	?	/	/	/	/
CC(=NCCc1c(C)[nH]c2ccc(OCc3ccccc3)cc12)C1=C(O)CC(c2ccccc2)CC1=O (centres undefined)	1%	2%	i	3%	-16%	9
Clc1ccccc1CSc1nc2ccncc2[nH]1	6%	-4%	i	3%	54%	8
Cc1ccccc1NC(=O)c1sc(Cl)nc1C	4%	5%	i	-1%	-19%	-17
COc1cc(Cl)c(C)cc1NC(=O)CN1c2ccccc2S(=O)(=O)c2ccccc21	/	/	i	1%	-4%	/
O=C(Nc1cccc(Cl)c1)N1CCN2C(=O)c3ccccc3C12c1ccccc1 (centres undefined)	?	?	?	13%	-24%	-58*
COc1cc2c(cc1OC)C(c1ccc(Br)cc1)NCC2 (centres undefined)	9%	-4%	i	0%	-20%	-52*
O=C(CCc1ccccc1)Nc1ccc(F)c([N+](=O)[O-])c1	-8%	-26%	i	1%	-18%	-94*
N=C1/C(=C/c2ccc(-c3cccc(C(=O)O)c3)o2)C(=O)N=C2SC(CC(=O)N3CCOCC3)=NN12	-9%	?	i	0%	2%	-2
O=S(=O)(c1ccc(F)cc1)N1CCN(c2nc(-c3cccc(Br)c3)nc3ccccc23)CC1	/	/	/	3%	/	/
SMILES	MCF10A rereplic	SW480 rereplic	S2 tox	PINK1 expr mod	ATXN2 expr inh	IL1B secr inh
NNc1nc2ccc(F)cc2s1	?	3%	i	3%	?	-3
CCCn1cc(S(=O)(=O)c2ccc(CC)cc2)c(=O)c2ccccc21	/	/	i	-1%	-2%	/
O=C1Cc2ccccc2C(=O)N1Nc1ccccc1	-3%	-5%	i	0%	-23%	13
COc1cc(/C=N\NC(=O)CN2CCOCC2)ccc1OCC(=O)Nc1ccc(C)c(C)c1	2%	1%	i	-1%	10%	-6
Cc1sc(NC(=O)CSc2ncn(-c3ccccc3)n2)nc1-c1ccccc1	13%	1%	i	3%	-2%	0
CNC[C@H](CC1CCCCC1)NC[C@H](CO)NCCc1cccc(C(F)(F)F)c1	?	?	22µM*	2%	28µM*	-60*
C=CC[C@@H](CC(=O)OC(C)(C)C)C(=O)OC[C@@H]1CCCN1C(=O)[C@@H](CC=C)CC(=O)N[C@@H](CO)Cc1ccccc1	-3%	-11%	?	2%	-15%	0
CCOC(=O)C1(Cc2cccc(OC)c2)CCN(C/C=C/c2ccccc2)CC1	16%	-20%	i	25%	-29%	-92*
COc1ccccc1C(=O)c1c(N)c(-c2nc(-c3ccccc3)cs2)c2ccccn12	/	/	i	8%	3%	/
CC(C)c1onc(C(=O)N2CCN(c3ccc(F)cc3)CC2)c1[N+](=O)[O-]	0%	21µM*	i	1%	1%	-6
CC(C)c1ccc(C2N=C(N)Nc3nc4ccccc4n32)cc1 (centres undefined)	/	/	i	2%	12%	/
CC(=O)O[C@H]1C(=O)[C@]2(C)[C@H]([C@H](OC(=O)c3ccccc3)[C@]3(O)C[C@H](OC(=O)[C@H](O)[C@@H](NC(=O)c4ccccc4)c4ccccc4)C(C)=C1C3(C)C)[C@]1(OC(C)=O)CO[C@@H]1C[C@@H]2O	93%	?	?	6%	-24%	6
Cc1ccc2c(c1)c1c(n2CC(O)CNC(CO)(CO)CO)CCCC1 (centres undefined)	0%	8%	i	1%	-6%	-26
CCOC(=O)c1c2c3c(cccc3n(C)c1=O)C(=O)c1ccccc1-2	23%	0%	?	-1%	-16%	?
Nc1nonc1-n1nnc(C(=O)N/N=C/c2cc(Br)cs2)c1-c1ccccc1	5%	6%	i	10%	2%	-92*
C#CC(CO)N(CCN(Cc1ccccc1)C(C#C)CO)Cc1ccccc1 (centres undefined)	23%	16%	i	-1%	4%	-62*
CCc1cccc(NC(=O)C(CC)n2nc(C)c3sc4ccccc4c3c2=O)c1 (centres undefined)	/	/	/	2%	/	/
CCC(c1nnnn1Cc1ccco1)N1CCN(c2cc(Cl)ccc2C)CC1 (centres undefined)	?	?	?	0%	-37%	-60*
S=c1[nH]nc(C2CCCCC2)n1/N=C/c1ccc(Br)s1	18µM*	?	i	2%	-33%	2
O=C(Cn1c(=O)n(Cc2ccco2)c(=O)c2sc3ccccc3c21)Nc1ccc(F)cc1F	/	/	i	3%	3%	/
COc1cc2c3nnc(-c4ccc(F)cc4)c-3cn(Cc3ccc(F)cc3)c2cc1OC	18µM*	?	i	6%	?	21
